Where “and” joins values, the source holds several entries; their conditions need not be identical. Identical values can stand only once. Records with an inconclusive call do not appear. Entries that show only a call come without a potency. The source holds several records for some structures; these can differ, active in one and inactive in another. Calls of active or inactive are those of the source. Calls follow the shape of the dose curve; as a rule, active = well fitted cell-killing curve with a large enough effect in the repeat runs; inconclusive = weak or mixed curves, or effect the other way; inactive = flat fitted curve, though single readings scatter.
Experiment: qHTS assay to identify small molecule antagonists of the androgen receptor (AR) signaling pathway using the MDA cell line in the presence of 0.5 nM R1881 - cell viability counter screen (AID 1259242); also: nearly all actives have a fitted effect of over 45% in size
Settings: MDA-kb2 viability, CellTiter-Fluor protease fluorescence, 16 h; series mostly up to 92.4 µM
Text: U.S. Tox21 Program National Center for Advancing Translational Sciences [NCATS] NIH Chemical Genomics Center [NCGC] U.S. Environmental Protection Agency [EPA] National Institutes of Environmental Health Sciences [NIEHS] National Toxicology Program [NTP] U.S. Food and Drug Administration [FDA] Tox21 Assay Overview: Androgen receptor (AR) is an important member of the nuclear receptor family. Its signaling plays a critical role in AR-dependent prostate cancer and other androgen related diseases. Considerable attention has been given in the past decades to develop methods to study and screen for the environmental chemicals that have the potential to interfere with metabolic homeostasis, reproduction, developmental and behavioral functions. Therefore AR binding assay for screening androgen antagonists can be used to identify potential endocrine disruptors. MDA-kb2 cells (from ATCC, deposited by Wilson et al.) were used to screen for AR inhibitors against Tox21 compound libraries. These cells are human breast carcinoma cells that were stably transfected with a luciferase reporter gene under control of the MMTV promoter that contains response elements for both androgen receptor (AR) and glucocorticoid receptor (GR). The current screening for identification of AR inhibitors against Tox21 libraries used lower concentration of (0.5 nM) R1881 as a stimulator. The cytotoxicity of the Tox21 compound libraries against MDA-kb2 cell line was tested by measuring live-cell protease activity using CellTiter-Fluor assay in the same wells.
Tox21 Assay Protocol Summary: MDA-kb2 cells (cells cultured without CO2) were dispensed at 3,000 cells/well in 4 uL of culture medium into white wall/solid-bottom 1536-well plates (Corning Life Sciences, Corning, NY) using a Multidrop Combi (ThermoFisher Scientific, Waltham, MA) dispenser. After the assay plates were incubated at a 37C and 0% CO2 for 5 hr, 23 nL of compounds dissolved in DMSO, positive controls or DMSO only was transferred to the assay plate by a Pintool station (Kalypsys, San Diego, CA). The transfer of compounds was followed by the addition of 1 uL of 0.5 nM (final concentration) agonist (R1881)/culture medium using a Flying Reagent Dispenser (FRD, Aurora Discovery, San Diego, CA). The plates were incubated at 37C and 0% CO2 for 16 hr. For cytotoxicity assay, 1 uL of CellTiter-Fluor reagent (Promega Corporation, Madison, WI) was added to each well using the FRD and after 30 min incubation at 37C and 0% CO2, The fluorescence intensity was measured using ViewLux plate reader (PerkinElmer, Shelton, CT).
For `c1ccc(Nc2ccc(Nc3ccccc3)cc2)cc1`, the Potency was “inactive”.
With `CC[C@H](C)[C@H]1O[C@]2(C=C[C@@H]1C)C[C@@H]1C[C@@H](C/C=C(\C)[C@@H](O[C@H]3C[C@H](OC)[C@@H](O[C@H]4C[C@H](OC)[C@@H](NC)[C@H](C)O4)[C@H](C)O3)[C@@H](C)/C=C/C=C3\CO[C@@H]4[C@H](O)C(C)=C[C@@H](C(=O)O1)[C@]34O)O2` the Potency was 17.2 µM (active).
For `CSSC`, the Potency was “inactive”.
With `CCCCON=O` the Potency was “inactive”.
With `[Cl-].[Cl-].[Sn+2]` the Potency was “inactive”.
In the case of `O=C1C[C@@H]2OCC=C3CN4CC[C@]56c7ccccc7N1[C@H]5[C@H]2[C@H]3C[C@H]46`, the Potency was “inactive”.
For `CC(=O)[O-].CC(=O)[O-].CC(=O)[O-].[Sb+3]`, the viability change, negative = cytotoxic was 2.35% [at 3.26 µM] (inactive).
With `O=C(Nc1ccc(F)cc1F)c1cccnc1Oc1cccc(C(F)(F)F)c1` the Potency was “inactive”.
With `COc1c2c(cc3c1OCO3)CCN(C)C2` the Potency was “inactive”.
For `Oc1cccc(Cl)c1Cl`, the Potency was “inactive”.
For `ClC1=C(Cl)[C@]2(Cl)[C@@H]3[C@H]4C[C@H]([C@@H]5O[C@H]45)[C@@H]3[C@@]1(Cl)C2(Cl)Cl`, the Potency was “inactive”.
For `CCOP(=O)(OCC)Oc1nc(Cl)c(Cl)cc1Cl`, the Potency was “inactive”.
With `BrCCCBr` the Potency was “inactive”.
For `CCCCCCCCCCCCCCn1cc[n+](C)c1`, the Potency was 30.7 µM (active) and 34 µM (active) and inactive.
In the case of `CCOP(=O)(OCC)Oc1cc(C)nc(C(C)C)n1`, the Potency was “inactive”.
In the case of `O=S(=O)(O)F`, the Potency was “inactive”.
For `C[C@@H]1CC2=CC(=O)CC[C@@H]2[C@H]2CC[C@@]3(C)[C@@H](CC[C@]3(C)O)[C@@H]21`, the Potency was “inactive”.
In the case of `C#CC1(O)CCCCC1`, the Potency was “inactive”.
For `CC(Cl)CCl` (stereo not given), the Potency was “inactive”.
In the case of `Cc1ccn2nc(S(=O)(=O)Nc3c(F)cccc3F)nc2n1`, the Potency was “inactive”.
For `O=C(N[C@H]1N=C(c2ccccc2F)c2cccc3c2N(CC3)C1=O)c1cc2ccccc2[nH]1`, the Potency was “inactive”.
With `COP(=S)(NC(C)C)Oc1ccc(C)cc1[N+](=O)[O-]` (stereo not given) the Potency was “inactive”.
In the case of `CSC(C)(C)/C=N/O`, the Potency was “inactive”.
In the case of `Clc1c(Cl)c(Cl)c(Cl)c(Cl)c1Cl`, the viability change, negative = cytotoxic was 0.413% [at 8.39 µM] (inactive).
In the case of `COP(=O)(OC)Oc1ccc([N+](=O)[O-])cc1`, the Potency was “inactive”.
For `CN=C=O`, the Potency was “inactive”.
In the case of `C[C@]12CC[C@H]3[C@@H](CCC4=CC(=O)CC[C@@H]43)[C@@H]1CC[C@@H]2OC(=O)CCc1ccco1`, the Potency was “inactive”.
With `[O]=[Cr][O][Cr]=[O]` the Potency was “inactive”.
With `CCCCN(CCCC)C(=S)[S-].CCCCN(CCCC)C(=S)[S-].[Ni+2]` the Potency was “inactive”.
For `O.O.O.O.O.O.O=S(=O)([O-])[O-].[Ni+2]`, the Potency was “inactive”.
With `C[N+]1(C)[C@@H]2CC[C@H]1CC(OC(=O)C(CO)c1ccccc1)C2` (stereo not given in full) the Potency was “inactive”.
For `Oc1ccc([C@H]2CNCc3c2ccc(O)c3O)cc1O`, the Potency was “inactive”.
For `ClC1=C(Cl)[C@]2(Cl)[C@H]3[C@H]([C@@H]4C=C[C@H]3C4)[C@@]1(Cl)C2(Cl)Cl`, the Potency was “inactive”.
For `CCC1(CC)C(=O)N=C(O)NC1=O`, the Potency was “inactive”.
For `c1cc[n+]2c(c1)-c1cccc[n+]1CC2`, the Potency was “inactive”.
For `N#Cc1c[nH]cc1-c1cccc2c1OC(F)(F)O2`, the Potency was “inactive”.
With `CCC(OC(C)=O)C(CC(C)NC)(c1ccccc1)c1ccccc1` (stereo not given) the Potency was 43.6 µM (active).
For `N#Cc1ccc(N(CC(N)=O)CC(F)(F)F)cc1C(F)(F)F`, the Potency was “inactive”.
For `CCCN`, the Potency was “inactive”.
For `CO/N=C(/C1=NOCCO1)c1ccccc1Oc1ncnc(Oc2ccccc2Cl)c1F`, the Potency was 17.2 µM (active).

— PubChem BioAssay (Tox21)
Potency is read from the fitted curve at half-maximal effect.
